Measured values taken from PubChem BioAssay (NCI).
This is part of a sample that, as a whole, favours compounds with a hit. Of some 83,000 tested, about 20% had one in any assay.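 Step 1: grow cells in 96-well plates. Step 2: add test compound at a single concentration. Step 3: incubate 48 h. Step 4: record percent growth.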 Calls of active or inactive are those of the source. Rule for the calls: active = growth percent below 10; inactive = the rest.

Tests used:
Experiment in all cases: NCI-60 one-dose screen, 48 h (100 = growth as untreated, 0 = no growth, -100 = all killed)
Details in all cases: 10 µM unless noted
T-47D breast = test system: T-47D breast
BT-549 breast = test system: BT-549 breast
MDA-MB-435 melanoma = test system: MDA-MB-435 melanoma
SW-620 colon = test system: SW-620 colon
MCF7 breast = test system: MCF7 breast
HCT-116 colon = test system: HCT-116 colon
HCC-2998 colon = test system: HCC-2998 colon
KM12 colon = test system: KM12 colon
MDA-MB-468 breast = test system: MDA-MB-468 breast

Measured: growth

Oc1cncc(-c2ccc3ncnc(N4CCc5cc(F)c(Cl)cc54)c3c2)c1
inactive: T-47D breast 41.9% | BT-549 breast 73.1% | MDA-MB-435 melanoma 69.6% | SW-620 colon 62.8% | MCF7 breast 35.3% | HCT-116 colon 48.8% | HCC-2998 colon 51.7% | KM12 colon 61.4% | MDA-MB-468 breast 48.2%

O=c1c(-c2nc(-c3ccccc3)c(-c3ccccc3)[nH]2)coc2ccc(F)cc12
inactive: T-47D breast 22.1% | BT-549 breast 70.8% | MDA-MB-435 melanoma 65.4% | SW-620 colon 51% | MCF7 breast 25.9% | HCT-116 colon 39.4% | HCC-2998 colon 77.2% | KM12 colon 23.4% | MDA-MB-468 breast 16%

CCCCCCCOc1ccc(S(=O)(=O)Nc2ccc(C)c(F)c2C(=O)O)cc1
inactive: T-47D breast 93.9% | BT-549 breast 103% | MDA-MB-435 melanoma 102% | SW-620 colon 100% | MCF7 breast 86.6% | HCT-116 colon 95.5% | HCC-2998 colon 117% | KM12 colon 97.1% | MDA-MB-468 breast 72.8%

COc1ccc2c(c1)C(Sc1ccc(Cl)cc1)c1c(nc(N)c(C#N)c1N)O2 (configuration not stated)
inactive: T-47D breast 55% | BT-549 breast 12.4% | MDA-MB-435 melanoma 75.8% | SW-620 colon 58.1% | MCF7 breast 26.7% | HCT-116 colon 48% | HCC-2998 colon 94.2% | KM12 colon 47% | MDA-MB-468 breast 77.9%

O=C(Cn1c(/C=C/c2ccc([N+](=O)[O-])cc2)nc2ccccc2c1=O)Nc1ccccc1
inactive: T-47D breast 79.9% | BT-549 breast 63.1% | MDA-MB-435 melanoma 91% | SW-620 colon 83.6% | MCF7 breast 78.5% | HCT-116 colon 61.2% | HCC-2998 colon 79.8% | KM12 colon 77.3% | MDA-MB-468 breast 45.4%

C[C@@H]1[C@H]2C[C@@H](C[C@H]1NCc1nc3ccccc3n1C1CCCCCC1)C2(C)C
active: MDA-MB-468 breast 2.05%
inactive: T-47D breast 48% | BT-549 breast 72.8% | MDA-MB-435 melanoma 73.6% | SW-620 colon 49.6% | MCF7 breast 28.1% | HCT-116 colon 23.4% | HCC-2998 colon 37.6% | KM12 colon 68.6%

COC(=O)c1c(C(=O)OC)c2c3ccccc3c3ccccc3n2c1C(=O)C(C)(C)C
inactive: T-47D breast 46.4% | BT-549 breast 62.5% | MDA-MB-435 melanoma 83.2% | SW-620 colon 100% | MCF7 breast 73% | HCT-116 colon 59% | HCC-2998 colon 85.6% | KM12 colon 62.5% | MDA-MB-468 breast 54.1%

COc1ccc(NC(=O)CSc2nnc(-c3ccc(-c4nc5ccc(Cl)cc5[nH]4)cc3)o2)cc1
inactive: T-47D breast 75.9% | MDA-MB-435 melanoma 17.8% | SW-620 colon 20.3% | MCF7 breast 42.2% | HCC-2998 colon 109% | KM12 colon 29.6% | MDA-MB-468 breast 86.2%
active: BT-549 breast 4.02% | HCT-116 colon 9.94%

COc1cc(/C=C/C(=O)c2ccc(S(=O)(=O)NCCNc3nc(N(C)C)nc(N4CCOCC4)n3)cc2)cc(OC)c1OC
inactive: T-47D breast 29.9%
active: BT-549 breast -73.3% | MDA-MB-435 melanoma -56% | SW-620 colon -100% | MCF7 breast -96.4% | HCT-116 colon -100% | HCC-2998 colon -100% | KM12 colon -100% | MDA-MB-468 breast -100%

CN(C)c1ccc(/C=C/c2n(Cc3ccc4ccccc4c3)c3ccccc3[n+]2Cc2ccc3ccccc3c2)cc1
active: T-47D breast -55.3% | BT-549 breast -87.1% | MDA-MB-435 melanoma -94.7% | SW-620 colon -65.4% | MCF7 breast -67.3% | HCT-116 colon -62.7% | HCC-2998 colon -89.1% | KM12 colon -29.9% | MDA-MB-468 breast -82.2%

N#C/C(=C1/C(=O)Nc2ccccc21)c1nnc(NC(=O)c2ccc(-n3c(=O)[nH]c4ccccc4c3=O)cc2)s1
active: T-47D breast 6.13% | MDA-MB-435 melanoma -85.5% | MCF7 breast 7.69%
inactive: BT-549 breast 12.1% | SW-620 colon 65.4% | HCT-116 colon 22.8% | HCC-2998 colon 32.5% | KM12 colon 21.4% | MDA-MB-468 breast 12.9%

Cc1nn(-c2ccccc2)c2nc(C)n(CC(=O)N/N=C/c3ccccc3O)c(=O)c12
active: MCF7 breast 7.8% | MDA-MB-468 breast -23.3%
inactive: T-47D breast 16.1% | BT-549 breast 37.2% | MDA-MB-435 melanoma 34.7% | SW-620 colon 18.9% | HCT-116 colon 24.6% | HCC-2998 colon 27.4% | KM12 colon 31%

COc1ccc(-c2cc(-c3cc(OC)c(OC)c(OC)c3)[nH]c(=O)c2C#N)cc1
inactive: T-47D breast 34.6% | BT-549 breast 70.5% | MDA-MB-435 melanoma 73.6% | SW-620 colon 93.4% | MCF7 breast 86.2% | HCT-116 colon 34.7% | HCC-2998 colon 67.1% | KM12 colon 75.8% | MDA-MB-468 breast 79.8%

CN1C(=O)/C(=C\C(=O)c2cc3ccccc3oc2=O)c2ccccc21
inactive: T-47D breast 67.4% | BT-549 breast 27.8% | MDA-MB-435 melanoma 85.4% | SW-620 colon 27.1% | MCF7 breast 46.5% | HCT-116 colon 52.6% | HCC-2998 colon 74.2% | KM12 colon 85.1% | MDA-MB-468 breast 28.8%

Cc1ccc(C2CC(c3ccc(NC(=S)Nc4ccccc4)cc3)=NN2c2ccc(S(N)(=O)=O)cc2)cc1 (configuration not stated)
active: BT-549 breast -10% | MCF7 breast 2.64% | HCC-2998 colon -16.9% | KM12 colon 2.95% | MDA-MB-468 breast 9.79%
inactive: T-47D breast 24.5% | MDA-MB-435 melanoma 23.6% | SW-620 colon 19.8% | HCT-116 colon 10.1%

O=C1NC(=NC23CC4CC(CC(C4)C2)C3)N/C1=C\c1ccc2ncccc2c1
inactive: T-47D breast 22.5% | BT-549 breast 16.2% | HCC-2998 colon 22.7% | KM12 colon 24.3% | MDA-MB-468 breast 19.4%
active: MDA-MB-435 melanoma -22.6% | SW-620 colon 1.21% | MCF7 breast -11.4% | HCT-116 colon 3.24%

COc1cccc2nc(Nc3cccc(NC(=O)c4ccc(CN5CCN(C)CC5)c(C(F)(F)F)c4)c3)ccc12
active: T-47D breast -75.9% | BT-549 breast -93.7% | MDA-MB-435 melanoma -98.1% | SW-620 colon -92.8% | MCF7 breast -79.2% | HCT-116 colon -66.9% | HCC-2998 colon -96.8% | KM12 colon -51.1% | MDA-MB-468 breast -97.2%

O=C(NNC(=O)c1ccc(OCc2nc3ccc(Cl)cc3[nH]2)cc1)Nc1ccc(Cl)c(Cl)c1
inactive: BT-549 breast 119% | MDA-MB-435 melanoma 26.7% | SW-620 colon 47% | MCF7 breast 37.7% | HCT-116 colon 26.1% | HCC-2998 colon 70.1% | KM12 colon 33.8%
active: T-47D breast -1.89% | MDA-MB-468 breast -14.8%

COc1ccc(N=Nc2c(N)nn3c(-c4ccc(F)cc4)ccnc23)cc1
inactive: T-47D breast 61.1% | BT-549 breast 96.4% | MDA-MB-435 melanoma 56.2% | SW-620 colon 44.5% | MCF7 breast 55.4% | HCT-116 colon 71.4% | HCC-2998 colon 108% | KM12 colon 86.2% | MDA-MB-468 breast 44.2%

COc1ccc(-c2cc(C)nc3[nH]c(=O)sc23)cc1
active: T-47D breast -15.1%
inactive: BT-549 breast 58.9% | MDA-MB-435 melanoma 78.7% | SW-620 colon 98.1% | MCF7 breast 83.8% | HCT-116 colon 52.1% | HCC-2998 colon 84.2% | KM12 colon 81.3% | MDA-MB-468 breast 76%

Clc1ccccc1Nc1nnc(-c2c[nH]c3ccccc23)o1
inactive: T-47D breast 27.3% | BT-549 breast 25.1% | SW-620 colon 29% | MCF7 breast 14.9% | KM12 colon 15%
active: MDA-MB-435 melanoma -44.2% | HCT-116 colon 8.25% | HCC-2998 colon 6.55% | MDA-MB-468 breast -22.5%

Cc1cn(-c2cc(NC(=O)c3ccc(C)c(-n4cc(-c5cnc6cccnn56)nn4)c3)cc(C(F)(F)F)c2)cn1
inactive: T-47D breast 94.6% | BT-549 breast 158% | MDA-MB-435 melanoma 57.7% | SW-620 colon 84.9% | MCF7 breast 98.6% | HCT-116 colon 53.2% | HCC-2998 colon 82.2% | KM12 colon 54.9% | MDA-MB-468 breast 99.1%

COc1cc(C=O)ccc1OC(=O)c1cc(-c2ccc(C)cc2)n(-c2ccc(S(C)(=O)=O)cc2)n1
inactive: T-47D breast 105% | BT-549 breast 126% | MDA-MB-435 melanoma 104% | SW-620 colon 124% | MCF7 breast 88.4% | HCT-116 colon 98.7% | HCC-2998 colon 118% | KM12 colon 104% | MDA-MB-468 breast 124%

Nc1nn2c(-c3cc4cc(Br)ccc4oc3=O)ccnc2c1N=Nc1ccc(S(N)(=O)=O)cc1
inactive: T-47D breast 77% | BT-549 breast 128% | MDA-MB-435 melanoma 78.5% | SW-620 colon 58.6% | MCF7 breast 71.4% | HCT-116 colon 56% | HCC-2998 colon 54.8% | KM12 colon 48.3% | MDA-MB-468 breast 64.7%

S=C(Nc1ccccc1)Nc1ccc(OCc2nc3ccc(Cl)cc3[nH]2)cc1
inactive: T-47D breast 51.5% | BT-549 breast 78.8% | MDA-MB-435 melanoma 75.2% | SW-620 colon 73% | MCF7 breast 24.8% | HCT-116 colon 77.5% | HCC-2998 colon 104% | KM12 colon 74.7% | MDA-MB-468 breast 12.1%

CCCSc1nnc(-c2sc3nc4ccccc4n3c2C)o1
inactive: T-47D breast 102% | BT-549 breast 157% | MDA-MB-435 melanoma 105% | SW-620 colon 108% | MCF7 breast 90.3% | HCT-116 colon 106% | HCC-2998 colon 112% | KM12 colon 101% | MDA-MB-468 breast 88.9%

Nc1nn2c(-c3cc4ccccc4oc3=O)ccnc2c1N=Nc1ccccc1
inactive: T-47D breast 85.9% | BT-549 breast 29.5% | MDA-MB-435 melanoma 107% | SW-620 colon 93% | MCF7 breast 52.7% | HCC-2998 colon 105% | KM12 colon 92% | MDA-MB-468 breast 78.3%
active: HCT-116 colon 6.75%

O=C1c2cccc3c(N4CCN(c5ccccc5)CC4)ccc(c23)C(=O)N1c1cccc(-c2nn(-c3ccccc3)cc2-c2nc3ccccc3s2)c1
inactive: T-47D breast 114% | BT-549 breast 126% | MDA-MB-435 melanoma 106% | SW-620 colon 98% | MCF7 breast 81.2% | HCT-116 colon 101% | HCC-2998 colon 115% | KM12 colon 104% | MDA-MB-468 breast 96.9%
